From the supplement of paper PMC6555819

What was measured:
Experiment in all cases: PBM binding z-score (relative to random genomic background probes); higher = stronger binding; sequences stand for … in GC…GCGATTGACAGCGTAGAATGAAGG
[1] = tested on: FXR:RXRa (NR concentration 270 nM, RXRa partner concentration 90 nM)
How it was run: (§1)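 On custom Agilent 4×180K arrays, double-stranded probes with 34-nt variable regions carried direct-repeat seeds, single-nucleotide variants, half-site ablations or random human genomic background. Ligand-free nuclear receptor dimers were applied for 1 h, and binding was read with antibodies against each partner (one per run). Binding z-scores come from regression-normalized fluorescence, with the random background probes as reference.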

[2] = tested on: LXRa:RXRa (NR concentration 270 nM, RXRa partner concentration 90 nM)
How it was run: as §1

[3] = tested on: LXRa homodimer (NR concentration 270 nM)
How it was run: as §1

[4] = tested on: LXRb:RXRa (NR concentration 270 nM, RXRa partner concentration 90 nM)
How it was run: as §1

[5] = tested on: LXRb homodimer (NR concentration 270 nM)
How it was run: as §1

[6] = tested on: PPARa:RXRa (NR concentration 270 nM, RXRa partner concentration 90 nM)
How it was run: as §1

[7] = tested on: PPARg:RXRa (NR concentration 180 nM, RXRa partner concentration 90 nM)
How it was run: as §1

[8] = tested on: PPARg:RXRa 270nM:90nM, anti-RXR (NR concentration 270 nM, RXRa partner concentration 90 nM)
How it was run: as §1

[9] = tested on: PPARg:RXRa 30nM:10nM, anti-RXR (NR concentration 30 nM, RXRa partner concentration 10 nM)
How it was run: as §1

[10] = tested on: PPARg:RXRa 90nM:30nM, anti-RXR (NR concentration 90 nM, RXRa partner concentration 30 nM)
How it was run: as §1

[11] = tested on: PPARg:RXRa DBDmut IVT, anti-RXR (DBD mutation: RXRa K156A/R161A, NR concentration 270 nM, RXRa partner concentration 90 nM)
How it was run: as §1

[12] = tested on: PPARg:RXRa IVT, anti-PPARg (NR concentration 270 nM, RXRa partner concentration 90 nM)
How it was run: as §1

[13] = tested on: PPARg DBDmut:RXRa IVT, anti-PPARg (DBD mutation: PPARg1 K132A/R137A, NR concentration 270 nM, RXRa partner concentration 90 nM)
How it was run: as §1

[14] = tested on: PPARg DBDmut IVT, anti-PPARg (DBD mutation: PPARg1 K132A/R137A, NR concentration 270 nM)
How it was run: as §1

[15] = tested on: PPARg homodimer (NR concentration 180 nM)
How it was run: as §1

[16] = tested on: PXR:RXRa (NR concentration 270 nM, RXRa partner concentration 90 nM)
How it was run: as §1

[17] = tested on: PXR homodimer (NR concentration 270 nM)
How it was run: as §1

[18] = tested on: RARa:RXR (NR concentration 270 nM, RXRa partner concentration 90 nM)
How it was run: as §1

[19] = tested on: RARa homodimer (NR concentration 270 nM)
How it was run: as §1

[20] = tested on: RARb:RXRa (NR concentration 270 nM, RXRa partner concentration 90 nM)
How it was run: as §1

Sequence | PBM binding z-score [1] | PBM binding z-score [2] | PBM binding z-score [3] | PBM binding z-score [4] | PBM binding z-score [5] | PBM binding z-score [6] | PBM binding z-score [7] | PBM binding z-score [8] | PBM binding z-score [9] | PBM binding z-score [10] | PBM binding z-score [11] | PBM binding z-score [12] | PBM binding z-score [13] | PBM binding z-score [14] | PBM binding z-score [15] | PBM binding z-score [16] | PBM binding z-score [17] | PBM binding z-score [18] | PBM binding z-score [19] | PBM binding z-score [20]
TCTTGTAGATCCACAGGAGGTTAAGAAAGATCGA | 0.0862 | 1.26 | -0.232 | 1.08 | -0.363 | 1.05 | -0.0307 | 1.43 | 2.66 | 1.83 | 1.11 | 0.557 | 0.829 | 0.516 | -0.676 | 0.82 | -0.22 | 1.22 | 0.176 | 0.506
GATACAGGGTCAGATAGAGGCCAGAGTATGGAAA | 4.95 | 3.16 | 0.138 | 3.03 | 0.456 | 4.58 | 3.32 | 3.11 | 1.18 | 2.09 | 1 | 2.53 | 1.35 | 0.368 | 2.7 | 3.26 | 0.844 | 4.13 | 0.243 | 3.97
GATACAGGGTCAGCTAGACGCCAGAGTATGGAAA | 4.79 | 2.3 | -0.39 | 2.07 | -0.431 | 4.71 | 3.71 | 3.1 | 0.594 | 1.97 | 0.771 | 2.21 | 0.485 | 0.334 | 1.15 | 1.76 | 0.0262 | 2.72 | -0.118 | 3.9
GTACCAAGGTGAATAAGTCGTTGATGAGTAGGCG | 0.544 | 0.243 | -0.143 | -0.0627 | -0.489 | 0.853 | 0.832 | 0.279 | 0.154 | -0.268 | 1.47 | 1.77 | -0.113 | 0.912 | 0.706 | -0.129 | 0.166 | 0.233 | 0.8 | 1.27
GCGACTGGGGCATAAGCAGGTTACCATAACTTAA | -0.0719 | 0.177 | -0.305 | 0.583 | -0.304 | 1.24 | 1.62 | 2.1 | 0.29 | 1.26 | 3.36 | 3.18 | -0.0704 | -1.04 | 0.497 | 0.0393 | -0.431 | 0.498 | -0.34 | 0.653
CCTCCAAGGTCAAAGGTCAGTGAAGAGATGACGG | 8.2 | 6.83 | 3.53 | 6.63 | 1.95 | 7.19 | 10.5 | 8.79 | 8.47 | 9.3 | 3.51 | 5.62 | 0.87 | -0.101 | 3.71 | 6.78 | 2.06 | 8.62 | 3.07 | 6.03
